Assay in all cases: DAPPL (digital affinity profiling via proximity ligation, sequencing); 10 mM Tris-HCl pH 7.5, 50 mM NaCl, 1 mM DTT, 4% glycerol, room temperature, 30 min; GST-TFs on glutathione beads, 16-mer random dsDNA library, 0.1% formaldehyde crosslink after washing; high values mean tight binding
One test addresses T1, ELK3 (Homo sapiens, UniProt P41970 1-407).
T1 sequence: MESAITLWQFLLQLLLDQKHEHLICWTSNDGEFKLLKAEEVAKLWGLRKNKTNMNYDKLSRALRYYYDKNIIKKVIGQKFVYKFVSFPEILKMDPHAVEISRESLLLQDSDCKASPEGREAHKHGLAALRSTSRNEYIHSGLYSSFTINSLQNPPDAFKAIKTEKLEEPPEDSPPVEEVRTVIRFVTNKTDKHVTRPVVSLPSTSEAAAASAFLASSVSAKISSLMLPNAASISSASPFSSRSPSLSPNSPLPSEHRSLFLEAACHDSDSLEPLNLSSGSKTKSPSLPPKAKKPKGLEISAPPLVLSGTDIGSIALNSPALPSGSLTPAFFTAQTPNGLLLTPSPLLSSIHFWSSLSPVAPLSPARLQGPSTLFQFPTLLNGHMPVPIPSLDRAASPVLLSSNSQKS
The note with it: protein: recombinant; tags: N-terminal GST; dsDNA, one strand shown. In short, it runs like this: (§1)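 A tag-only sample was pooled with DNA-barcoded human transcription factors that had been expressed in yeast as GST fusions and captured on glutathione beads. The pools were incubated for 30 min at room temperature with 200 nmole of a random double-stranded 16-mer DNA library in Tris/NaCl/DTT/glycerol buffer, then washed, crosslinked with 0.1% formaldehyde, proximity-ligated (BsaI/T4 ligase, 1 h, 37 °C), PCR-amplified and sequenced on an Illumina NextSeq500. Binding signal is each hexamer's read frequency for a factor divided by its frequency for the tag-only sample.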

Another test addresses HSF1 (Homo sapiens, UniProt Q00613 1-529). The note with it: protein: recombinant; tags: N-terminal GST; chain copies: 3; dsDNA, one strand shown. In short, it runs like this:
as §1

For another test, the target named is T2, ETV7 (Homo sapiens, UniProt Q9Y603 1-341).
T2 sequence: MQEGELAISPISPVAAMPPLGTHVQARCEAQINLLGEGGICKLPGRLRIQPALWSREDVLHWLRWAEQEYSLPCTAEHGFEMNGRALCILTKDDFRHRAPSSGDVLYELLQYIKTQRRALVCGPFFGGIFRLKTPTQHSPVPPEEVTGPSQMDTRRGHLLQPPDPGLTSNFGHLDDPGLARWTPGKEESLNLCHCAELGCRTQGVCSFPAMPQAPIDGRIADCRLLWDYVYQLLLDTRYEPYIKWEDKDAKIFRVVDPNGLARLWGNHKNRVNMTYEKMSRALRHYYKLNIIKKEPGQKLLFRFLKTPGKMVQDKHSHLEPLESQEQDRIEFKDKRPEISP
As to conditions: protein: recombinant; tags: N-terminal GST; dsDNA, one strand shown. In a few lines:
as §1

Another test has as its target T3, ELF5 (Homo sapiens, UniProt Q9UKW6-2 1-255).
T3 sequence: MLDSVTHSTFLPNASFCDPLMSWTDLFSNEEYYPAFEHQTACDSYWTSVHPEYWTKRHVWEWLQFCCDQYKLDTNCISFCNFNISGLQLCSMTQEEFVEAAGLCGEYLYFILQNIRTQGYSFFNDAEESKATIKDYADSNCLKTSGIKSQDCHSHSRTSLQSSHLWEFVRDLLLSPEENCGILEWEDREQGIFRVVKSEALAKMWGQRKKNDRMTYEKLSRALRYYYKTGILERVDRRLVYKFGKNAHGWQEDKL
As to conditions: protein: recombinant; tags: N-terminal GST; dsDNA, one strand shown. In short, it runs like this:
as §1

In the next test the target is T4, ETV3 (Homo sapiens, UniProt P41162-2 1-143).
T4 sequence: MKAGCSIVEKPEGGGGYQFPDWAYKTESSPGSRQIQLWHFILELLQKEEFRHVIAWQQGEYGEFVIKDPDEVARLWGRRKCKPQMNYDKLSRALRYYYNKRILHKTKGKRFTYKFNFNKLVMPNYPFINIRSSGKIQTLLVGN
The note with it: protein: recombinant; tags: N-terminal GST; dsDNA, one strand shown. In short, it runs like this: as §1

The target of the next test is ETV6 (Homo sapiens, UniProt P41212 1-452). The note with it: protein: recombinant; tags: N-terminal GST; dsDNA, one strand shown. In a few lines:
as §1

The target of another test is T5, SPIC (Homo sapiens, UniProt Q8N5J4 1-248).
T5 sequence: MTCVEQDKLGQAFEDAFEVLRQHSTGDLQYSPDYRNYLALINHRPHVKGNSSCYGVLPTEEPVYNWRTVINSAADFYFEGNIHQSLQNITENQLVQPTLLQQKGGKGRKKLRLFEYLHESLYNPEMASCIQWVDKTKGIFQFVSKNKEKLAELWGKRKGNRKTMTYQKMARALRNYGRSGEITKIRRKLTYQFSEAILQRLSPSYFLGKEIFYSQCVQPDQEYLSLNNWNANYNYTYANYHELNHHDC
The note with it: protein: recombinant; tags: N-terminal GST; dsDNA, one strand shown. In a few lines:
as §1

The next test addresses CRX (Homo sapiens, UniProt O43186 1-299). The note with it: protein: recombinant; tags: N-terminal GST; dsDNA, one strand shown. In a few lines:
as §1

The target of another test is T6, ERF (Homo sapiens, UniProt P50548 1-548).
T6 sequence: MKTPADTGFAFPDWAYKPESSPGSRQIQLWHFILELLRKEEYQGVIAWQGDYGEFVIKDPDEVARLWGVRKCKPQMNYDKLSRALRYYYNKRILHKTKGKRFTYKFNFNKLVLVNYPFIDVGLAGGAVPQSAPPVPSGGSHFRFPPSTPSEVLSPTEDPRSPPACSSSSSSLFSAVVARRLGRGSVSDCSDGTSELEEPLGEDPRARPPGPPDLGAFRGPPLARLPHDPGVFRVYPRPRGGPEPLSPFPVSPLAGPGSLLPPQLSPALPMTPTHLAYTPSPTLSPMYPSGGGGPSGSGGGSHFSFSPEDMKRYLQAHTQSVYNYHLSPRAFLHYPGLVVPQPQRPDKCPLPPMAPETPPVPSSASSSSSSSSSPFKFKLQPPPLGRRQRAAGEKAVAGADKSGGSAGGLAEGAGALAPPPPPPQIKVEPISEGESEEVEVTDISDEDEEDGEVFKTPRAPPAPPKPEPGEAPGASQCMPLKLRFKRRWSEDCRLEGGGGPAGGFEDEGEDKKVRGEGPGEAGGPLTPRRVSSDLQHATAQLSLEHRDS
The note with it: protein: recombinant; tags: N-terminal GST; dsDNA, one strand shown. In short, it runs like this: as §1

Another test has as its target T7, ERG (Homo sapiens, UniProt P11308 1-479).
T7 sequence: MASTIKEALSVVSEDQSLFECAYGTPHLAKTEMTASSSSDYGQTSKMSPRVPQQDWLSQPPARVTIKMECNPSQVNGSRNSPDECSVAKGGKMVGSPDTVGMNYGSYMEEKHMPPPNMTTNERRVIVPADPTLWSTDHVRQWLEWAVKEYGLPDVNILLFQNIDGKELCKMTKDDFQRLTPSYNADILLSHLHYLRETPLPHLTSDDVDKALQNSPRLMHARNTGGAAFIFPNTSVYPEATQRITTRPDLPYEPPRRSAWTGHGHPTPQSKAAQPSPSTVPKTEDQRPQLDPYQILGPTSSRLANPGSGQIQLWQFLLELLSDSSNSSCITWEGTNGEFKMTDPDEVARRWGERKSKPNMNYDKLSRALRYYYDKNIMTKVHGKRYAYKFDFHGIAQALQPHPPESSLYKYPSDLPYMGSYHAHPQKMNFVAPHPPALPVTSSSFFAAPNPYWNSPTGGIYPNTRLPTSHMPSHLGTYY
As to conditions: protein: recombinant; tags: N-terminal GST; dsDNA, one strand shown. In short, it runs like this: as §1

Another test deals with SPI1 (Homo sapiens, UniProt P17947 1-270). The note with it: protein: recombinant; tags: N-terminal GST; dsDNA, one strand shown. In a few lines:
as §1

The next test deals with T8, EHF (Homo sapiens, UniProt Q9NZC4 1-300).
T8 sequence: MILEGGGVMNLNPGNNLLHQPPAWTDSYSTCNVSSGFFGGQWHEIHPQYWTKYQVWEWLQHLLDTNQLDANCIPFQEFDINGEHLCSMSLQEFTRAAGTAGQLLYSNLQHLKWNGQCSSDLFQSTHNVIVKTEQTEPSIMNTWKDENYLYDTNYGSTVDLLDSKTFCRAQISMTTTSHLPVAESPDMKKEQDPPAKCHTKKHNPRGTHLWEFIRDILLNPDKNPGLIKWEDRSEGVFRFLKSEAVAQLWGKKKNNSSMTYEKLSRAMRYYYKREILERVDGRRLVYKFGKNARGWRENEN
As to conditions: protein: recombinant; tags: N-terminal GST; dsDNA, one strand shown. In a few lines: as §1

In a further test the target is T9, GABPA (Homo sapiens, UniProt Q06546 1-454).
T9 sequence: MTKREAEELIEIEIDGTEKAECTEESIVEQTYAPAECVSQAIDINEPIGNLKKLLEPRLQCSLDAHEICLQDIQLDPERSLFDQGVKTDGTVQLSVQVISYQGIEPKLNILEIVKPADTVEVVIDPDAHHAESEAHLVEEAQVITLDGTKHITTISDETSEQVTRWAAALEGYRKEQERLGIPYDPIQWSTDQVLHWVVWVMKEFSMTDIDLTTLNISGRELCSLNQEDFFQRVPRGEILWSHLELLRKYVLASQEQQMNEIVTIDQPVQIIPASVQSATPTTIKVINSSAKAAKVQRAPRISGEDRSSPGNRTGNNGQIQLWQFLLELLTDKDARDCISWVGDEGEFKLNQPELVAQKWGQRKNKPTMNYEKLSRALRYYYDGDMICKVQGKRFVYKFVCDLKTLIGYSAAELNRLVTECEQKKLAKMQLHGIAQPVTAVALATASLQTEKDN
The note with it: protein: recombinant; tags: N-terminal GST; dsDNA, one strand shown. In a few lines:
as §1

The target in another test is ELF1 (Homo sapiens, UniProt P32519 1-619). The note with it: protein: recombinant; tags: N-terminal GST; dsDNA, one strand shown. In short, it runs like this:
as §1

The target of the next test is SPIB (Homo sapiens, UniProt Q01892 1-262). As to conditions: protein: recombinant; tags: N-terminal GST; dsDNA, one strand shown. In short, it runs like this:
as §1

CRX, sequence (O43186 whole entry): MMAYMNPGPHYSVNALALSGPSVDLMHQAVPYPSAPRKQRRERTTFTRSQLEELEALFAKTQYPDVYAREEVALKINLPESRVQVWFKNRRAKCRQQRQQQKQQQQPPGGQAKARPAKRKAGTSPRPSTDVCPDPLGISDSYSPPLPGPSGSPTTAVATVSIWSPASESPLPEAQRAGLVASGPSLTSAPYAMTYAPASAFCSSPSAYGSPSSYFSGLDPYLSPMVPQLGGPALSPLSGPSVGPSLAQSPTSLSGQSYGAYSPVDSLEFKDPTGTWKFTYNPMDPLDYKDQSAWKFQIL
HSF1, sequence (Q00613 whole entry): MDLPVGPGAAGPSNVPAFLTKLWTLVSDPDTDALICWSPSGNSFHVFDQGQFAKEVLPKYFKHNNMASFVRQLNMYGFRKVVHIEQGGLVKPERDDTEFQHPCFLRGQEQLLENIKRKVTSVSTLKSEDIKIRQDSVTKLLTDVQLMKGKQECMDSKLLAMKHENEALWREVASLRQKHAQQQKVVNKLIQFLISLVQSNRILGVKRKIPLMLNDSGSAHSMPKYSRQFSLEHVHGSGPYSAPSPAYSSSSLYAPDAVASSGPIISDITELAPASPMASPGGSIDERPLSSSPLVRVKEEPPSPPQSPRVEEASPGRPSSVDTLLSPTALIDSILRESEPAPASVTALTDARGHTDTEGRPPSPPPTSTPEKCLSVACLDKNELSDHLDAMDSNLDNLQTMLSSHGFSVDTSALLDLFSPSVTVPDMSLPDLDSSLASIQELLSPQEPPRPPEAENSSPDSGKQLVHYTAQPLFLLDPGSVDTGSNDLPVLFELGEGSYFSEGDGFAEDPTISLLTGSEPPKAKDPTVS
SPIB, sequence (Q01892 whole entry): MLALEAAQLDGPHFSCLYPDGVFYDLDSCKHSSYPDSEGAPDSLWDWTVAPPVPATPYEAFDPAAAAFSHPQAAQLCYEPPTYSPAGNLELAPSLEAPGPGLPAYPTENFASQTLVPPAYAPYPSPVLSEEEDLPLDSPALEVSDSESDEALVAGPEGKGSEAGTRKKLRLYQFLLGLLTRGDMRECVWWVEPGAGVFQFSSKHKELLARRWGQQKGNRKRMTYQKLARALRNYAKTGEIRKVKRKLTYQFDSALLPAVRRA
ELF1, sequence (P32519 whole entry): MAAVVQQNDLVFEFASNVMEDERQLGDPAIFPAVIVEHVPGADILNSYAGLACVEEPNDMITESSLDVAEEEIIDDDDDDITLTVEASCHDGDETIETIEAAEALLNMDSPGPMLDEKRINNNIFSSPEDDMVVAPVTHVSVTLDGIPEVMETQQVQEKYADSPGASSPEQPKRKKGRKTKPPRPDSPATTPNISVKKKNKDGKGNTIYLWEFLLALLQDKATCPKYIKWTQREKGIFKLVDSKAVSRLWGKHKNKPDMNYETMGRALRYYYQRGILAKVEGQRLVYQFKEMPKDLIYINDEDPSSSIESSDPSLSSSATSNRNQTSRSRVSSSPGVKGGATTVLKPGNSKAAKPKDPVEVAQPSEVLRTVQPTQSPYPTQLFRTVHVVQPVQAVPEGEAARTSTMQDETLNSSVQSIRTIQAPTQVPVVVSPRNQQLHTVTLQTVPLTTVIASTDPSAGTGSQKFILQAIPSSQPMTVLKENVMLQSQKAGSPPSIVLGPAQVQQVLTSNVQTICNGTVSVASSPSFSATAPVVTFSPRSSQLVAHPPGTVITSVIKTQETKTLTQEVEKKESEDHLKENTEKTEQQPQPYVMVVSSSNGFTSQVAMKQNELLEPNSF
ETV6, sequence (P41212 whole entry): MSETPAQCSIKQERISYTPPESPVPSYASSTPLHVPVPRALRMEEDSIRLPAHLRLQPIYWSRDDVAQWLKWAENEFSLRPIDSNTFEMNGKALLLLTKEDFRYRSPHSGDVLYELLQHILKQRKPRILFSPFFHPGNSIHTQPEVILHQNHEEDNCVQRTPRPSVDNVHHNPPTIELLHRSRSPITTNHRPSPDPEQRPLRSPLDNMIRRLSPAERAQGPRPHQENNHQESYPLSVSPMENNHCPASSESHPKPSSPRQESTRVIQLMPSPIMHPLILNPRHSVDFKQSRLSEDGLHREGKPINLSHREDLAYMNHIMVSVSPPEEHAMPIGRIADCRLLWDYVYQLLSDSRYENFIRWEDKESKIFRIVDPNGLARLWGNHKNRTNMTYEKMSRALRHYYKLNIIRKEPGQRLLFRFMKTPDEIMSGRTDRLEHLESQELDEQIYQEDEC

On to GGAAAG, for which the binding signal was 1 fold enrichment (6-mer frequency, TF over GST control) with ELK3; 1.29 fold enrichment (6-mer frequency, TF over GST control) with HSF1; 1.06 fold enrichment (6-mer frequency, TF over GST control) with ETV7; 1.12 fold enrichment (6-mer frequency, TF over GST control) with ELF5; 1 fold enrichment (6-mer frequency, TF over GST control) in the test with ETV3; 1.06 fold enrichment (6-mer frequency, TF over GST control) with ETV6.

As to ACGCCA, in the test with SPIC, the binding signal is 1 fold enrichment (6-mer frequency, TF over GST control).

Consider GATCTG, for which the binding signal with HSF1 is 1.07 fold enrichment (6-mer frequency, TF over GST control); with CRX, 1.09 fold enrichment (6-mer frequency, TF over GST control).

For the sequence GAAAGT, the binding signal with HSF1 is 1.26 fold enrichment (6-mer frequency, TF over GST control); with ETV7, 1 fold enrichment (6-mer frequency, TF over GST control).

Consider GGAATA, for which the binding signal with HSF1 is 1.44 fold enrichment (6-mer frequency, TF over GST control); with CRX, 1.02 fold enrichment (6-mer frequency, TF over GST control); with ERF it was 1.02 fold enrichment (6-mer frequency, TF over GST control).

On to AATCGT, for which the binding signal is 1.01 fold enrichment (6-mer frequency, TF over GST control) in the test with HSF1 and 1.15 fold enrichment (6-mer frequency, TF over GST control) in the test with CRX.

With GTGGAT, the binding signal with ERG is 1 fold enrichment (6-mer frequency, TF over GST control); with SPI1, 1.06 fold enrichment (6-mer frequency, TF over GST control); with ELK3, 1.04 fold enrichment (6-mer frequency, TF over GST control); with HSF1, 1.01 fold enrichment (6-mer frequency, TF over GST control); in the test with CRX it was 1.25 fold enrichment (6-mer frequency, TF over GST control).

As for TCGTAA, the binding signal in the test with HSF1 was 1.12 fold enrichment (6-mer frequency, TF over GST control); in the test with CRX, 1.15 fold enrichment (6-mer frequency, TF over GST control).

As for AGCGAA, the binding signal with EHF is 1.06 fold enrichment (6-mer frequency, TF over GST control); with HSF1, 1.02 fold enrichment (6-mer frequency, TF over GST control).

For TCGAGA, the binding signal with HSF1 is 2.36 fold enrichment (6-mer frequency, TF over GST control); in the test with CRX, 1.01 fold enrichment (6-mer frequency, TF over GST control).

GCATGC: the binding signal with SPIC was 1.07 fold enrichment (6-mer frequency, TF over GST control).

With AGCAGA, the binding signal with SPIC was 1.04 fold enrichment (6-mer frequency, TF over GST control).

Consider TAAGAG, for which the binding signal was 1.19 fold enrichment (6-mer frequency, TF over GST control) with HSF1 and 1.46 fold enrichment (6-mer frequency, TF over GST control) with CRX.

Regarding CTAGAC, the binding signal with GABPA was 1.01 fold enrichment (6-mer frequency, TF over GST control); with ELF1 it was 1.09 fold enrichment (6-mer frequency, TF over GST control); with EHF, 1.01 fold enrichment (6-mer frequency, TF over GST control); in the test with HSF1, 1.59 fold enrichment (6-mer frequency, TF over GST control); in the test with CRX it was 1 fold enrichment (6-mer frequency, TF over GST control).

Take GAATCA: the binding signal with SPIB was 1.03 fold enrichment (6-mer frequency, TF over GST control); in the test with HSF1, 1.06 fold enrichment (6-mer frequency, TF over GST control); with CRX, 1.04 fold enrichment (6-mer frequency, TF over GST control).

TGCGAG: the binding signal in the test with SPIB was 1.03 fold enrichment (6-mer frequency, TF over GST control); with HSF1, 1.15 fold enrichment (6-mer frequency, TF over GST control).

As to GATAAG, the binding signal is 1.02 fold enrichment (6-mer frequency, TF over GST control) with ELK3; 1.29 fold enrichment (6-mer frequency, TF over GST control) with HSF1; 1.77 fold enrichment (6-mer frequency, TF over GST control) in the test with CRX.

Source of the values: article PMC7862700, “An all-to-all approach to the identification of sequence-specific readers for epigenetic DNA modifications on cytosine”.
